According to PubChem BioAssay (NCI):
Where “and” joins values, the source holds several entries; their conditions need not be identical. Equal entries are not always repeated. Compounds without any hit were thinned out: in the full panel of roughly 83,000, 20% have a hit.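 Negative percent growth values reflect cell death: -40 means 40% of the cells present at the start died, and -100 means all died.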 Calls of active or inactive are those of the source. The calls were made as follows: active = growth percent below 10; inactive = the rest.

Key:
Test in all cases: NCI-60 one-dose screen, 48 h (100 = growth as untreated, 0 = no growth, -100 = all killed)
[1] = test system: HCT-15 colon; conditions: 10 µM
[2] = test system: HT29 colon; conditions: 10 µM
[3] = test system: SNB-75 CNS; conditions: 10 µM
[4] = test system: SNB-19 CNS; conditions: 10 µM
[5] = test system: PC-3 prostate; conditions: 10 µM
[6] = test system: SK-MEL-5 melanoma; conditions: 10 µM
[7] = test system: UACC-62 melanoma; conditions: 10 µM unless noted
[8] = test system: LOX IMVI melanoma; conditions: 10 µM
[9] = test system: SK-MEL-28 melanoma; conditions: 10 µM
[10] = test system: SK-MEL-2 melanoma; conditions: 10 µM
[11] = test system: SN12C renal; conditions: 10 µM
[12] = test system: UO-31 renal; conditions: 10 µM
[13] = test system: TK-10 renal; conditions: 10 µM unless noted
[14] = test system: ACHN renal; conditions: 10 µM
[15] = test system: CAKI-1 renal; conditions: 10 µM
[16] = test system: A498 renal; conditions: 10 µM
[17] = test system: HL-60(TB) leukemia; conditions: 10 µM
[18] = test system: U251 CNS; conditions: 10 µM
[19] = test system: CCRF-CEM leukemia; conditions: 10 µM
[20] = test system: EKVX NSCLC; conditions: 10 µM

| Structure (SMILES) | growth [1] | growth [2] | growth [3] | growth [4] | growth [5] | growth [6] | growth [7] | growth [8] | growth [9] | growth [10] | growth [11] | growth [12] | growth [13] | growth [14] | growth [15] | growth [16] | growth [17] | growth [18] | growth [19] | growth [20] |
| --- | --- | --- | --- | --- | --- | --- | --- | --- | --- | --- | --- | --- | --- | --- | --- | --- | --- | --- | --- | --- |
| COC1CC2C=C(C)/C=C/C=C/C(=O)NC(c3ccccc3)C/C=C/CCC(O)CC(=O)C2=C1O (centres undefined) | -85.2% (active) | -83.7% (active) | -89.9% (active) | -27.1% (active) | -91.1% (active) | -97.2% (active) | -89.3% (active) | -91.6% (active) | -80.9% (active) | -89.8% (active) | -84.9% (active) | -95.7% (active) | -59.9% (active) | -93.3% (active) | -88% (active) | -87.7% (active) | -5.27% (active) | – | – | – |
| Cc1cc(C)c(C[N+](C)(C)C)c(C)c1C | 7.64% (active) | 3.52% (active) | 8.87% (active) | 16.1% (inactive) | 14.3% (inactive) | – | – | -28.2% (active) | -9.07% (active) | -19.5% (active) | 0.359% (active) | 4.54% (active) | – | 6.7% (active) | 5.45% (active) | 8.63% (active) | – | 1.76% (active) | -2.18% (active) | – |
| C/C1=C\[C@H](C)C[C@H](C)OC(=O)C[C@H](c2ccc(O)cc2)NC(=O)[C@@H](Cc2c(Br)[nH]c3ccccc23)N(C)C(=O)[C@H](C)NC(=O)[C@@H](C)C1 | -38.1% (active) | -33.5% (active) | -76.4% (active) | -21.9% (active) | -59.6% (active) | – | -1.83% (active) | -32.7% (active) | – | -67.3% (active) | 14.2% (inactive) | -92.1% (active) | -81.7% (active) | -18.7% (active) | -43.2% (active) | -78.8% (active) | -44% (active) | -50.6% (active) | -21.5% (active) | -23.6% (active) |
| S=C=NCCc1ccccc1 | 51.7% (inactive) | 31.9% (inactive) | 54.2% (inactive) | 54.3% (inactive) | 64.2% (inactive) | – | 55% (inactive) | 32.2% (inactive) | – | 104% (inactive) | 68.4% (inactive) | 51.3% (inactive) | 78.9% (inactive) | 72% (inactive) | 69.4% (inactive) | – | 9.55% (active) | 46.5% (inactive) | 16.7% (inactive) | 127% (inactive) |
| NNc1ccccc1 | 82.3% (inactive) | 96.9% (inactive) | 93.2% (inactive) | 96.7% (inactive) | – | – | 40.4% (inactive) | 65.3% (inactive) | 107% (inactive) | – | 97.3% (inactive) | 64% (inactive) | 42.3% (inactive) | 64.5% (inactive) | 65.4% (inactive) | 97.5% (inactive) | 5.84% (active) | 103% (inactive) | 42.7% (inactive) | 89.6% (inactive) |
| CC[C@@H](C)[C@@H]1NC(=O)C(NC(=O)C(CC(C)C)N(C)C(=O)C2CCCN2C(=O)C(C)O)C(C)OC(=O)C(Cc2ccc(OC)cc2)N(C)C(=O)C2CCCN2C(=O)C(CC(C)C)NC(=O)C(C)C(=O)C(C(C)C)OC(=O)C[C@H]1O (some centres undefined) | -32.7% (active) | -53.2% (active) | -95.7% (active) | -44% (active) | -37.2% (active) | – | -68.9% (active) | -70.2% (active) | – | -52.4% (active) | -14.5% (active) | -33.2% (active) | -15.3% (active) | -70.5% (active) | -6.01% (active) | – | -25.2% (active) | -43.8% (active) | -20.7% (active) | -10.5% (active) |
| COC12C(COC(N)=O)C3=C(C(=O)C(C)=C(N)C3=O)N1CC1C2N1C (centres undefined) | 33.2% (inactive) | 8.04% (active) | 32.9% (inactive) | 39.1% (inactive) | 47% (inactive) | – | 46.3% (inactive) | 28.3% (inactive) | – | 91.4% (inactive) | 46.8% (inactive) | 32.7% (inactive) | 69.4% (inactive) | 10.8% (inactive) | 16.6% (inactive) | 46.9% (inactive) | -23.2% (active) | 43% (inactive) | 24.8% (inactive) | 91.7% (inactive) |
| CC(C)c1cc([N+](=O)[O-])cc([N+](=O)[O-])c1O | 108% (inactive) | 103% (inactive) | – | 107% (inactive) | 81.4% (inactive) | 98.4% (inactive) | 98.1% (inactive) | 93.7% (inactive) | 102% (inactive) | 94% (inactive) | 103% (inactive) | 85.8% (inactive) | 98.6% (inactive) | 103% (inactive) | 99% (inactive) | 108% (inactive) | 62.2% (inactive) | 103% (inactive) | 103% (inactive) | 110% (inactive) |
| Cc1ccc(C(=O)C2C(c3ccccc3)N2C2CCCCC2)cc1 (centres undefined) | 99.3% (inactive) and 89.8% (inactive) | 111% (inactive) and 84.9% (inactive) | 97.5% (inactive) and 88.8% (inactive) | 105% (inactive) and 94% (inactive) | 98% (inactive) and 83% (inactive) | – | 102% (inactive) and 91.2% (inactive) | 99.9% (inactive) and 98.1% (inactive) | 105% (inactive) and 102% (inactive) | 101% (inactive) and 98.3% (inactive) | 107% (inactive) and 100% (inactive) | 92.8% (inactive) and 73.4% (inactive) | 137% (inactive) and 108% (inactive) | 113% (inactive) and 97.9% (inactive) | 107% (inactive) and 94.3% (inactive) | 105% (inactive) and 89% (inactive) | 98.3% (inactive) and 94.8% (inactive) | 106% (inactive) and 93.1% (inactive) | 94.2% (inactive) and 96% (inactive) | – |
| COc1cc(/C=C/[N+](=O)[O-])cc(Br)c1OC | 7.99% (active) | – | 19.5% (inactive) | 49% (inactive) | 31.1% (inactive) | – | -5.62% (active) | -100% (active) | -19.8% (active) | – | 28.7% (inactive) | -1.36% (active) | -38.1% (active) | 60.7% (inactive) | 61.3% (inactive) | – | 0.838% (active) | -21.2% (active) | 6.59% (active) | 103% (inactive) |
| CC(=O)c1ccccc1O | – | – | – | – | – | – | – | – | – | – | – | – | – | – | – | – | 85.9% (inactive) and 82.5% (inactive) and 101% (inactive) | – | – | – |
| CC[C@@]1(O)C[C@H](OC2CC(N(C)C)C(O)C(C)O2)c2c(cc3c(c2O)C(=O)c2c(O)ccc(O)c2C3=O)[C@H]1C(=O)OC (some centres undefined) | -43% (active) | -20.5% (active) | -88% (active) | -36.9% (active) | -57.4% (active) | – | -91.4% (active) | -85.1% (active) | – | -57.1% (active) | -42.7% (active) | -64.7% (active) | -50.4% (active) | -88.4% (active) | -71.8% (active) | – | -68.9% (active) | -90.8% (active) | -30.1% (active) | -47.8% (active) |
| C[C@H]1CC[C@@]2(NC1)O[C@H]1C[C@H]3[C@@H]4CC[C@H]5C[C@@H](O)CC[C@]5(C)[C@H]4CC[C@]3(C)[C@H]1[C@@H]2C | – | – | – | – | – | – | 8.84% [100 µM] (active) and 2.39% [100 µM] (active) | – | – | – | – | – | 25.1% [100 µM] (inactive) and -60.4% [100 µM] (active) | – | – | – | – | – | – | – |
| O=[N+]([O-])/C=C\c1ccc2c(c1)OCO2 | 78.4% (inactive) | 58.2% (inactive) | – | 102% (inactive) | 83% (inactive) | – | 82.5% (inactive) | 18.9% (inactive) | – | 115% (inactive) | 94.2% (inactive) | 64.5% (inactive) | 87.1% (inactive) | 90.4% (inactive) | 86.6% (inactive) | 96.5% (inactive) | 106% (inactive) | 71.1% (inactive) | 92.5% (inactive) | 96.9% (inactive) |
| Cc1ccc(NC(=O)CBr)cc1 | 96.6% (inactive) | 115% (inactive) | 97.1% (inactive) | 96.8% (inactive) | 96.4% (inactive) | 96.4% (inactive) | 86.8% (inactive) | 49.8% (inactive) | 102% (inactive) | 110% (inactive) | 95.7% (inactive) | 86.1% (inactive) | 110% (inactive) | 108% (inactive) | 104% (inactive) | 99.3% (inactive) | – | – | 23.8% (inactive) | – |
| O=[N+]([O-])c1ccc(N(CCO)CCO)c2c1no[n+]2[O-] | – | -78.6% (active) | -39.3% (active) | -17.9% (active) | -5.95% (active) | -73.9% (active) | -41.6% (active) | -26.5% (active) | -8.85% (active) | -16.3% (active) | -4.84% (active) | 7.25% (active) | -13.4% (active) | -12.3% (active) | -11.9% (active) | -15.6% (active) | -33.1% (active) | -69.2% (active) | -38% (active) | -9.06% (active) |
| COc1ccc2c(ccc3oc([N+](=O)[O-])cc32)c1 | 5.1% (active) | -8.59% (active) | -68.5% (active) | 5.8% (active) | 9.56% (active) | – | -60.2% (active) | -35.9% (active) | -39.6% (active) | – | 6.57% (active) | -13.4% (active) | -15% (active) | 2.78% (active) | 5.89% (active) | -76.1% (active) | -31.4% (active) | -8.64% (active) | 4.13% (active) | – |
| COc1cc2c3cc1Oc1c(OC)c(OC)cc4c1C(Cc1ccc(cc1)Oc1cc(ccc1O)CC3N(C)CC2)N(C)CC4 (centres undefined) | – | – | – | – | – | – | -16.8% [100 µM] (active) and -81.7% [100 µM] (active) | – | – | – | – | – | 48% [100 µM] (inactive) and -100% [100 µM] (active) | – | – | – | – | – | – | – |
| COc1cc([N+](=O)[O-])c2ncccc2c1[N+](=O)[O-] | 68.9% (inactive) | – | 61.3% (inactive) | 96% (inactive) | 66.4% (inactive) | – | 74% (inactive) | 12.2% (inactive) | 90.9% (inactive) | – | 71.4% (inactive) | 41% (inactive) | 27.1% (inactive) | 56.1% (inactive) | 24.8% (inactive) | 122% (inactive) | 65.5% (inactive) | 41.9% (inactive) | 22.9% (inactive) | 102% (inactive) |
| O=[P+](O)c1ccccc1 | 108% (inactive) | 118% (inactive) | 97.4% (inactive) | 106% (inactive) | 93.6% (inactive) | – | 105% (inactive) | 102% (inactive) | 104% (inactive) | 109% (inactive) | 104% (inactive) | – | 117% (inactive) | 102% (inactive) | 103% (inactive) | 104% (inactive) | 106% (inactive) | 104% (inactive) | 79.9% (inactive) | 115% (inactive) |
